This passage reports cell count and activation results from PubChem BioAssay AID1961 (Sanford-Burnham Center for Chemical Genomics, 2009).

Structures are written as SMILES. Out of some 290,000 compounds screened, about 140 (0.048%) were called active. The sample holds actives, similar compounds and a random draw of the others, so the mix is not that of the screen.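 How the source made its calls: active means activation above 40% with more than 50 cells counted in the well; inconclusive means wells holding fewer than 50 cells, flagged as toxic or sparse; inactive means the rest.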

Experiment [1] in a line: selective activators of receptor GPR55 – imaging, U2OS cells, beta-arrestin-GFP redistribution, primary screen (AID 1961).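 Further: U2OS osteosarcoma cells stably expressing GPR55 and beta-arrestin-GFP.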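 On activation: plate controls were DMSO negative control for no effect and LPI positive control for full effect.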 Particulars: measured here: cytotoxicity, cells analyzed, at 10 µM.
For experiment [2], the target named is G-protein coupled receptor 55 (Homo sapiens) (UniProt Q9Y2T6). The experiment is described as above. As to conditions: at 10 µM, stronger effect = higher value.
Chain of G-protein coupled receptor 55 (Homo sapiens) (Q9Y2T6 whole entry, looked up): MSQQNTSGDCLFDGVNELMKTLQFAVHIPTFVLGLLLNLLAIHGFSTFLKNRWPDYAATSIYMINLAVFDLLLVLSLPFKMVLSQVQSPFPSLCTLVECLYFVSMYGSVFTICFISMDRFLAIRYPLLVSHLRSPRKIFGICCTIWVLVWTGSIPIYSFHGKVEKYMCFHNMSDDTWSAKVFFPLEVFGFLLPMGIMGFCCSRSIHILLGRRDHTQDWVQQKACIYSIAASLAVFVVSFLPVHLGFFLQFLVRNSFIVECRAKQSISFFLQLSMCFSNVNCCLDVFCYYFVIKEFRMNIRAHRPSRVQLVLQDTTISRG

For `CC(C)Cn1c(N)c(C(=O)COC(=O)c2cc(-c3ccco3)nc3ccccc23)c(=O)n(C)c1=O`, in experiment [1], the cell count came to 285 cells. Also, the activation in experiment [2] was -0.1% (inactive).
Turning to `O=C(CSc1nnc(-c2ccc(F)cc2)o1)NC1CCCC1`, the cell count in experiment [1] worked out at 360 cells. For the same compound, the activation in experiment [2] is -0.1% (inactive).
`O=C(NOC(=O)c1cc(Br)ccc1Cl)c1cccs1` displayed a cell count in experiment [1] of 347 cells. The activation in experiment [2] was -0.1% (inactive).
Taken in the same sequence, the figures for `CCCCCCCCCCOC(=O)Cn1c(COc2ccccc2C)[n+](C)c2ccccc21` were 386 cells and 17.1% (inactive).
The like results for `O=C(NCCN1CCN(C(=O)c2ccc(F)cc2)CC1)c1ccc(F)cc1` were, in that order, 452 cells and 0.2% (inactive).
As to `O=C(COC(=O)/C=C/c1cccc(Cl)c1)NCCc1ccc(Cl)cc1Cl`, the cell count in experiment [1] was found to be 315 cells. For the same compound, in experiment [2], the activation is 0% (inactive).
`CN(C)c1ccc(/C=N/NC(=O)C2CC2c2ccccc2)cc1` (stereo not drawn) registered a cell count in experiment [1] of 339 cells. Further, the activation in experiment [2] is -0.2% (inactive).
Regarding `C(=C\c1ccco1)/C1=NN(c2ccccc2)C(c2ccco2)C1` (stereo not drawn), the cell count in experiment [1] came out at 324 cells. In addition, the activation in experiment [2] was 27.4% (inactive).
In experiment [1], `CN(C)c1ccc(C(=O)/C=C/c2ccccc2)cc1` had a cell count of 254 cells. Besides, in experiment [2], the activation is -0.3% (inactive).
In experiment [1], `O=C(NCc1ccc(F)cc1)C(=O)NCC1OCCCN1S(=O)(=O)c1cccs1` (stereo not drawn) returned a cell count of 348 cells. In addition, the activation in experiment [2] was -0.1% (inactive).
The like results for `Cc1ccc(NC(=O)CS(=O)CC(=O)NC23CC4CC(CC(C4)C2)C3)cc1` (stereo not drawn) were, in that order, 322 cells and 0% (inactive).
With `COc1cccc(-n2c(SCC(=O)Nc3cc(C)on3)nc3ccccc3c2=O)c1`, the cell count in experiment [1] was 336 cells. In addition, the activation in experiment [2] was 0.5% (inactive).
As for `O=C(N/N=C\c1cccnc1)c1ccc(Cl)cc1Cl`, the cell count in experiment [1] came out at 331 cells. In addition, in experiment [2], the activation was 0.3% (inactive).
For `CCCCCCCCCCOC(=O)Cn1c(COc2cccc(C)c2)[n+](C)c2ccccc21`, in experiment [1], the cell count came out at 401 cells. The activation in experiment [2] is 31.3% (inactive).
`COc1cc(C2CC(c3ccccc3)=NN2c2ccccc2)ccc1OCC(=O)O` (stereo not drawn) came in with a cell count in experiment [1] of 329 cells. Moreover, the activation in experiment [2] was 0.9% (inactive).
`Cc1c(C2N3CC4(C)CN2CC(C)(C3)C4=O)c2ccccc2n1C` (stereo not drawn) had a cell count in experiment [1] of 309 cells. Besides, in experiment [2], the activation is 0.1% (inactive).
In experiment [1], `Cc1ccc(S(=O)(=O)NC2=C(N3CCN(c4ccccc4F)CC3)C(=O)c3ccccc3C2=O)cc1` registered a cell count of 421 cells. The activation in experiment [2] was -0.1% (inactive).
Taken in the same sequence, the figures for `COc1cc(/C=C(\NC(=O)c2ccccc2)C(=O)NCC(=O)O)c([N+](=O)[O-])cc1OC` were 349 cells and -0.1% (inactive).
The like results for `Cn1c(=O)c(C(=O)COC(=O)c2cc(-c3ccco3)nc3ccccc23)c(N)n(CC2CC2)c1=O` were, in that order, 375 cells and 59.6% (active).
In experiment [1], `CC(=O)Nc1nc(SCC(=O)Nc2nnc(C)s2)[nH]c(=O)c1NC(=O)c1cccs1` came in with a cell count of 243 cells. For the same compound, the activation in experiment [2] was 0.7% (inactive).
In the case of `Cc1ccc(SC[C@H](Cc2ccccc2)N2CCN(CCc3ccccc3)CCC2=O)cc1`, in experiment [1], the cell count was found to be 347 cells. Further, the activation in experiment [2] was -0.1% (inactive).
In turn, `COCCNC(=O)C(c1ccc(F)cc1)N(C(=O)CCC(=O)Nc1ccccn1)c1cccc(C)c1` (stereo not drawn) had a cell count in experiment [1] of 316 cells. The activation in experiment [2] was -0.2% (inactive).
With `COc1ccc(Nc2nc(Cl)c(C=O)s2)cc1`, in experiment [1], the cell count worked out at 273 cells. Besides, the activation in experiment [2] was 0.2% (inactive).
In experiment [1], `O=C(CNC(=O)c1ccc(N2C(=O)c3ccccc3C2=O)cc1)OCC(=O)c1cccc2ccccc12` yielded a cell count of 341 cells. Besides, the activation in experiment [2] was 0% (inactive).
In experiment [1], `CCC1Sc2ccc(S(=O)(=O)CCC(=O)Nc3cc(C)ccn3)cc2NC1=O` (stereo not drawn) came in with a cell count of 341 cells. For the same compound, the activation in experiment [2] was -0.1% (inactive).
Turning to `CCCN1C(=O)/C(=C2/C=Cc3ccccc3N2CC)SC1=S`, the cell count in experiment [1] was 237 cells. For the same compound, the activation in experiment [2] is -0.4% (inactive).
Taken in the same sequence, the figures for `O=C(O)c1ccc[nH]c1=S` were 381 cells and 0% (inactive).
Take `CC1CCC(C(C)C)C(OC(=O)Cn2c(-c3ccc(F)cc3)[n+](C)c3ccccc32)C1` (stereo not drawn): in experiment [1], the cell count came out at 272 cells. Moreover, the activation in experiment [2] was 0.6% (inactive).
Turning to `Cc1nnnn1/C(=C\c1ccccc1)C(=O)OCC(=O)N1CC2(C)CC1CC(C)(C)C2` (stereo not drawn), in experiment [1], the cell count came to 330 cells. In addition, the activation in experiment [2] is 74.3% (active).
For the compound `CCOc1ccc(/C=N/NC(=O)C(C)N(c2ccc(OC)cc2)S(C)(=O)=O)cc1OCC` (stereo not drawn), the cell count in experiment [1] is 265 cells. The activation in experiment [2] was 0.6% (inactive).
Regarding `O=C(C1CCCN(S(=O)(=O)c2cccc3nsnc23)C1)N1CCCCCC1` (stereo not drawn), in experiment [1], the cell count came to 250 cells. Further, the activation in experiment [2] was 0.1% (inactive).
For the compound `CCOC(=O)C(CSCC(=O)c1ccc(Cl)cc1Cl)NC(=O)OC(C)(C)C` (stereo not drawn), the cell count in experiment [1] came out at 359 cells. The activation in experiment [2] is -0.1% (inactive).
Take `CCOC(=O)c1c(CN2CCN(CCO)CC2)n(-c2ccccc2)c2cc(Br)c(O)cc12`: the cell count in experiment [1] stood at 355 cells. Further, the activation in experiment [2] was 0.3% (inactive).
As for `N#Cc1ccccc1NC(=O)CC1CCCCC1`, the cell count in experiment [1] came out at 377 cells. The activation in experiment [2] was -0.1% (inactive).
